Experimental data: the supplement of paper PMC10849652
The full data set covers some 8,800 targets. This sample favours those with a hit. About 0.5% of all pairs of compound and target were hits.

How the values were obtained:
Experiment in all cases: log2 fold change, soluble protein after heating vs DMSO (PISA); higher = thermal stabilisation; K562 lysate, 10 uM; active = over 0.2 and 3.5 SD of the protein, either way, in both replicates (recomputed)
alvocidib = compound: CN1CC[C@H](c2c(O)cc(O)c3c(=O)cc(-c4ccccc4Cl)oc23)[C@H](O)C1 [alvocidib]
Procedure, shortened: (§1)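 K562 pellets were dounce-homogenised in PBS pH 7.4 containing 1 mM MgCl2, and the crude extract, at 1 mg/mL protein, was exposed to 10 μM compound for 30 min. Aliquots were heated for 3 min across 48°C-58°C, pooled, brought to 0.5% NP-40 at 4°C and spun at 21,000xg for 90 min, with the supernatant taken as soluble protein. TMTpro 16plex LC-MS/MS with equalised channel sums quantified that protein. Values are log-two fold changes in thermal stability relative to solvent controls, taken from duplicates.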

Tubastatin A = compound: CN1CCc2c(c3ccccc3n2Cc2ccc(C(=O)NO)cc2)C1 [Tubastatin A]
Procedure, shortened: as §1

[1] = compound: CNC(=O)C1=CC=CC=C1NC2=NC(=NC=C2Cl)NC3=C(C=C(C=C3)N4CCOCC4)OC
Procedure, shortened: as §1

defactinib = compound: CNC(=O)c1ccc(Nc2ncc(C(F)(F)F)c(NCc3nccnc3N(C)S(C)(=O)=O)n2)cc1 [defactinib]
Procedure, shortened: as §1

[2] = compound: CNc1nc(-c2ccc3c(N)n[nH]c3c2)cc(N2C[C@@H](C(=O)NC3CCCCC3)CC[C@H]2C)n1
Procedure, shortened: as §1

encorafenib = compound: COC(=O)N[C@@H](C)CNc1nccc(-c2cn(C(C)C)nc2-c2cc(Cl)cc(NS(C)(=O)=O)c2F)n1 [encorafenib]
Procedure, shortened: as §1

[3] = compound: COC(=O)[C@H](CCSC)NC(=O)C1=C(C=C(C=C1)NC[C@H](CS)N)C2=CC=CC=C2
Procedure, shortened: as §1

alisertib = compound: COc1cc(Nc2ncc3c(n2)-c2ccc(Cl)cc2C(c2c(F)cccc2OC)=NC3)ccc1C(=O)O [alisertib]
Procedure, shortened: as §1

[4] = compound: COc1cc2nc(-c3cc(F)ccc3O)nc(N[C@@H]3CNC[C@H]3C(C)(C)O)c2cc1OC
Procedure, shortened: as §1

gefitinib = compound: COc1cc2ncnc(Nc3ccc(F)c(Cl)c3)c2cc1OCCCN1CCOCC1 [gefitinib]
Procedure, shortened: as §1

lapatinib = compound: CS(=O)(=O)CCNCc1ccc(-c2ccc3ncnc(Nc4ccc(OCc5cccc(F)c5)c(Cl)c4)c3c2)o1 [lapatinib]
Procedure, shortened: as §1

pictilisib = compound: CS(=O)(=O)N1CCN(Cc2cc3nc(-c4cccc5[nH]ncc45)nc(N4CCOCC4)c3s2)CC1 [pictilisib]
Procedure, shortened: as §1

crizotinib = compound: C[C@@H](Oc1cc(-c2cnn(C3CCNCC3)c2)cnc1N)c1c(Cl)ccc(F)c1Cl [crizotinib]
Procedure, shortened: as §1

[5] = compound: C[C@H](C1=CC=C(C=C1)C(=O)NC2=C3C=CNC3=NC=C2)N
Procedure, shortened: as §1

duvelisib = compound: C[C@H](Nc1ncnc2nc[nH]c12)c1cc2cccc(Cl)c2c(=O)n1-c1ccccc1 [duvelisib]
Procedure, shortened: as §1

gandotinib = compound: Cc1cc(Nc2cc(CN3CCOCC3)c3nc(C)c(Cc4ccc(Cl)cc4F)n3n2)n[nH]1 [gandotinib]
Procedure, shortened: as §1

tozasertib = compound: Cc1cc(Nc2cc(N3CCN(C)CC3)nc(Sc3ccc(NC(=O)C4CC4)cc3)n2)n[nH]1 [tozasertib]
Procedure, shortened: as §1

doramapimod = compound: Cc1ccc(-n2nc(C(C)(C)C)cc2NC(=O)Nc2ccc(OCCN3CCOCC3)c3ccccc23)cc1 [doramapimod]
Procedure, shortened: as §1

bafetinib = compound: Cc1ccc(NC(=O)c2ccc(CN3CC[C@H](N(C)C)C3)c(C(F)(F)F)c2)cc1Nc1nccc(-c2cncnc2)n1 [bafetinib]
Procedure, shortened: as §1

[6] = compound: Cc1cccc(CC(=O)N2CCc3c2ccc(-c2cn(C)c4ncnc(N)c24)c3F)n1
Procedure, shortened: as §1

Measured: log2 fold change

PHKA1 (UniProt P46020)
inactive: alvocidib 0.047 | Tubastatin A -0.073 | [1] 0.168 | defactinib 0.08 | [2] -0.029 | encorafenib 0.004 | [3] 0.065 | alisertib -0.014 | [4] 0.084 | gefitinib 0.041 | lapatinib -0.117 | pictilisib -0.003 | crizotinib -0.001 | [5] -0.042 | duvelisib -0.044 | gandotinib 0.069 | tozasertib 0.009 | doramapimod 0.024 | bafetinib 0.051 | [6] -0.047

PUS3 (UniProt Q9BZE2)
UniProt Q9BZE2, sequence (Q9BZE2 whole entry, looked up): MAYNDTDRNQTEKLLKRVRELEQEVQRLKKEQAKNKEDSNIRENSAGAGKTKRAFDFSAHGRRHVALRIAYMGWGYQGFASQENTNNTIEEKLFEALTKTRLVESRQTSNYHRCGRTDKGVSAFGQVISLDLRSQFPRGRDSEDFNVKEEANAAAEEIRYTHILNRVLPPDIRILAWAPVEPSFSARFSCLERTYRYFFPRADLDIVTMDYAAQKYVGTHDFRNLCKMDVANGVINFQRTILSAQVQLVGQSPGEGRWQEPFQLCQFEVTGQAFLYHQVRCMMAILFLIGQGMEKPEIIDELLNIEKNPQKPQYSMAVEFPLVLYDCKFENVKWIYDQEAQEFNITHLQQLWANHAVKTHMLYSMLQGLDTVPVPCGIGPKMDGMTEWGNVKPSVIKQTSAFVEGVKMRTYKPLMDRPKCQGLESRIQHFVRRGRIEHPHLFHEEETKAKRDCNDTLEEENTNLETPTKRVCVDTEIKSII
inactive: alvocidib 0.094 | Tubastatin A -0.181 | [1] 0.035 | defactinib -0.089 | [2] -0.117 | encorafenib 0.06 | [3] 0.04 | alisertib 0.01 | [4] -0.021 | gefitinib 0.041 | lapatinib 0.008 | pictilisib -0.085 | crizotinib 0.013 | [5] 0.148 | duvelisib -0.03 | gandotinib -0.234 | tozasertib 0.019 | doramapimod -0.087 | bafetinib -0.005 | [6] -0.185

PPM1H (UniProt Q9ULR3)
inactive: alvocidib -0.046 | Tubastatin A 0.071 | [1] 0.006 | defactinib -0.03 | [2] 0.078 | encorafenib -0.008 | [3] -0.028 | [4] 0.05 | lapatinib 0.013 | pictilisib 0.016 | crizotinib 0.021 | [5] -0.043 | duvelisib 0 | gandotinib 0.157 | tozasertib 0.021 | doramapimod 0.093 | bafetinib -0.079 | [6] 0.038

PRMT5 (UniProt O14744)
UniProt O14744, sequence (O14744 whole entry, looked up): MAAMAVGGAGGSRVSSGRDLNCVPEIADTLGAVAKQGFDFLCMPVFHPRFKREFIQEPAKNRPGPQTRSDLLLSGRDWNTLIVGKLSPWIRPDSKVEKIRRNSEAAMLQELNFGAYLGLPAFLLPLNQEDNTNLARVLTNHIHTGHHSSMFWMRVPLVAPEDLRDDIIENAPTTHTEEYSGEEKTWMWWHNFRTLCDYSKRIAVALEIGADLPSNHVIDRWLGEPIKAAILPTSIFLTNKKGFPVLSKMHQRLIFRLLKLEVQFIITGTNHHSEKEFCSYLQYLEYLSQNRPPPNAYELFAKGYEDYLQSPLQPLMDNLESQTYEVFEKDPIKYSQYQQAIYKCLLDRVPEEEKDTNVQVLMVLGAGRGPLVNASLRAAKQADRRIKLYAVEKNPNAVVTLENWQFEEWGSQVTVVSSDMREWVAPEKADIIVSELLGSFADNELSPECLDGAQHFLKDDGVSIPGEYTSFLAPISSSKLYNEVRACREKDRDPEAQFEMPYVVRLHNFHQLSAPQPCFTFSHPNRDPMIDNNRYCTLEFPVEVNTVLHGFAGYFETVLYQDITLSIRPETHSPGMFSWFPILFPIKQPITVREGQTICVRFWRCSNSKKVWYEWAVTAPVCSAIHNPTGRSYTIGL
inactive: Tubastatin A -0.009 | [1] 0.008 | defactinib -0.019 | [2] 0.013 | encorafenib -0.015 | [3] -0.099 | alisertib 0 | [4] 0.011 | gefitinib -0.023 | lapatinib -0.029 | pictilisib -0.012 | crizotinib 0 | [5] -0.02 | duvelisib 0.158 | gandotinib 0.011 | tozasertib 0.017 | doramapimod -0.004 | bafetinib -0.021 | [6] -0.008
active: alvocidib 0.318

PLEKHA5 isoform 6 (UniProt Q9HAU0)
inactive: alvocidib -0.11 | Tubastatin A -0.074 | [1] 0.02 | defactinib 0.065 | [2] 0.006 | encorafenib -0.016 | [3] 0.054 | alisertib 0.035 | [4] -0.03 | gefitinib -0.039 | lapatinib 0.003 | pictilisib -0.054 | crizotinib 0.006 | [5] -0.033 | duvelisib -0.032 | gandotinib 0.093 | tozasertib 0.002 | doramapimod -0.028 | bafetinib -0.061 | [6] 0.002

PI4KB (UniProt Q9UBF8)
UniProt Q9UBF8, sequence (Q9UBF8 whole entry, looked up): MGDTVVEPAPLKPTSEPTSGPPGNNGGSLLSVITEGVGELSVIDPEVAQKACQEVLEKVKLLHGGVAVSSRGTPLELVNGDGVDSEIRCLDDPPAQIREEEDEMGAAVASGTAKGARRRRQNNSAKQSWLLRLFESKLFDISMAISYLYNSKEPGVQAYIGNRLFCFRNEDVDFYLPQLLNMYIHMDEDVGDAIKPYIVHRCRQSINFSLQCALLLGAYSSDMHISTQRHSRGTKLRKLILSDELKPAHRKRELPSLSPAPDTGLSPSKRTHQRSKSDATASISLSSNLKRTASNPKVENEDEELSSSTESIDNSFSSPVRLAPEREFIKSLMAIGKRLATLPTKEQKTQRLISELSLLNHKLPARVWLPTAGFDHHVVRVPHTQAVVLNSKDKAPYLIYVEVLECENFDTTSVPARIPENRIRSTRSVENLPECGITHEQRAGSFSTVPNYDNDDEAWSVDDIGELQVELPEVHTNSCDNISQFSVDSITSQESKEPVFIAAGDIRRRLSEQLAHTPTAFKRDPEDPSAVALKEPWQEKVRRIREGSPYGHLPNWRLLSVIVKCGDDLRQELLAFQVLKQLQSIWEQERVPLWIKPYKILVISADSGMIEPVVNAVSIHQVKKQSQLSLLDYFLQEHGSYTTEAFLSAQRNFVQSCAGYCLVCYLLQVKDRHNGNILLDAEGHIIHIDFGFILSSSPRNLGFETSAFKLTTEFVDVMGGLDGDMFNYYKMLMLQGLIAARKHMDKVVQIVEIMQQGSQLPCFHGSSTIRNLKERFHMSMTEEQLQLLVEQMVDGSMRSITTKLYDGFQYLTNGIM
inactive: alvocidib 0.005 | Tubastatin A -0.032 | [1] 0.228 | defactinib 0.094 | [2] 0.056 | encorafenib 0.081 | [3] -0.069 | alisertib -0.001 | [4] -0.097 | gefitinib 0 | lapatinib 0.02 | pictilisib 0.031 | crizotinib -0.011 | [5] -0.01 | duvelisib 0.005 | gandotinib 0.011 | tozasertib -0.02 | doramapimod 0.055 | bafetinib -0.073 | [6] 0.014

PIM1 isoform 2 (UniProt P11309)
UniProt P11309, sequence (P11309 whole entry, looked up): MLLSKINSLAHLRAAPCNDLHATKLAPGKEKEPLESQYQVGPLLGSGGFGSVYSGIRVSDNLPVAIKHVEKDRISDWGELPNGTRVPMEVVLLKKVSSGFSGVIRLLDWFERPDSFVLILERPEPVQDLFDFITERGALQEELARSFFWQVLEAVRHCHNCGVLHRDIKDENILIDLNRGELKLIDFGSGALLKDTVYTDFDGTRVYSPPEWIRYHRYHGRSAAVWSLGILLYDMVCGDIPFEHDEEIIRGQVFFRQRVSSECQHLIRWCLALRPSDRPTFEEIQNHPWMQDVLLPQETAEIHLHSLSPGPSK
inactive: alvocidib 0.217 | Tubastatin A -0.204 | [1] 0.052 | defactinib 0.035 | [2] -0.152 | encorafenib -0.007 | [3] 0.038 | alisertib -0.017 | gefitinib 0.003 | pictilisib 0.084 | crizotinib -0.107 | [5] 0.096 | duvelisib 0.081 | gandotinib -0.121 | tozasertib 0.046 | doramapimod -0.012 | bafetinib -0.043 | [6] -0.025

PRKD2 isoform 3 (UniProt Q9BZL6)
inactive: alvocidib 0.01 | Tubastatin A -0.145 | [1] -0.125 | defactinib 0.24 | [2] 0.024 | encorafenib 0.091 | [3] -0.001 | alisertib -0.028 | [4] 0.238 | gefitinib -0.165 | lapatinib 0.087 | pictilisib -0.009 | crizotinib -0.043 | [5] -0.047 | duvelisib 0.05 | gandotinib -0.15 | tozasertib 0.019 | doramapimod -0.002 | bafetinib 0.02 | [6] -0.01

PFN1 (UniProt P07737)
UniProt P07737, sequence (P07737 whole entry, looked up): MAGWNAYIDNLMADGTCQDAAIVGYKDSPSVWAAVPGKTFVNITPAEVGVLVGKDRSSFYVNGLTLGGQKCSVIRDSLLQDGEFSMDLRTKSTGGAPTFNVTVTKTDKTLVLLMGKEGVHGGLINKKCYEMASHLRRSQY
inactive: alvocidib -0.002 | Tubastatin A -0.01 | [1] -0.007 | defactinib 0.006 | [2] -0.024 | encorafenib -0.005 | [3] -0.097 | alisertib 0.004 | [4] -0.013 | gefitinib 0.004 | lapatinib 0.01 | pictilisib -0.003 | crizotinib 0.016 | [5] -0.006 | duvelisib 0.009 | gandotinib 0.007 | tozasertib -0.004 | doramapimod 0.007 | bafetinib 0 | [6] 0.007

PHKG1 isoform 2 (UniProt Q16816)
active: [1] 0.929
inactive: alvocidib -0.057 | Tubastatin A 0.053 | defactinib 0.196 | [2] -0.118 | encorafenib 0.123 | [3] -0.078 | alisertib -0.185 | [4] 0.763 | gefitinib 0.202 | lapatinib -0.166 | crizotinib 0.305 | [5] -0.553 | duvelisib -0.042 | gandotinib 0.655 | tozasertib -0.172 | doramapimod 0.038 | [6] 0.216

PRKAB2 (UniProt O43741)
UniProt O43741, sequence (O43741 whole entry, looked up): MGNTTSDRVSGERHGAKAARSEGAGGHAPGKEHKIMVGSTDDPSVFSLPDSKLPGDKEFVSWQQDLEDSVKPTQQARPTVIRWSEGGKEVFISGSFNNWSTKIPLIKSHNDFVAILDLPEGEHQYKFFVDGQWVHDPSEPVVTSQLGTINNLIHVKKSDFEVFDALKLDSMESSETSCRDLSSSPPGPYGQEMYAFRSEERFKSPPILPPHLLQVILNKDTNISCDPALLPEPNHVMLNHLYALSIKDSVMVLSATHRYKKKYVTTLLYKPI
inactive: alvocidib -0.122 | Tubastatin A -0.016 | [1] 0.286 | defactinib 0.057 | [2] 0.062 | encorafenib -0.04 | [3] -0.09 | alisertib -0.062 | [4] 0.058 | gefitinib -0.126 | lapatinib -0.029 | pictilisib 0.09 | crizotinib -0.013 | duvelisib 0.019 | gandotinib 0.25 | tozasertib 0.111 | doramapimod 0.039 | bafetinib 0.052 | [6] 0.142
active: [5] -0.698

PLXNB2 (UniProt O15031)
inactive: alvocidib 0 | Tubastatin A 0.015 | [1] 0.009 | defactinib 0.002 | [2] 0.027 | encorafenib 0.004 | [3] -0.107 | alisertib 0.017 | [4] 0.054 | gefitinib 0.016 | lapatinib -0.033 | pictilisib -0.068 | crizotinib -0.014 | [5] -0.019 | duvelisib 0.031 | gandotinib -0.046 | tozasertib 0.027 | doramapimod -0.044 | bafetinib -0.004 | [6] 0.031

PITRM1 isoform 2 (UniProt Q5JRX3)
active: [3] 0.228
inactive: alvocidib 0.016 | Tubastatin A 0.04 | [1] 0.023 | defactinib 0.008 | [2] -0.029 | encorafenib -0.012 | alisertib -0.016 | [4] -0.016 | gefitinib 0.044 | lapatinib -0.001 | pictilisib -0.025 | crizotinib 0.053 | [5] 0.04 | duvelisib 0.029 | gandotinib 0.013 | tozasertib 0.006 | doramapimod -0.024 | bafetinib -0.023 | [6] -0.062

PIK3R2 (UniProt O00459)
inactive: alvocidib 0.023 | Tubastatin A -0.086 | [1] 0.027 | defactinib 0.017 | [2] -0.009 | encorafenib 0.009 | [3] -0.225 | alisertib 0.008 | [4] 0.02 | gefitinib -0.052 | lapatinib -0.009 | crizotinib -0.018 | [5] 0.009 | gandotinib 0.043 | tozasertib 0.009 | doramapimod 0.014 | bafetinib -0.004 | [6] -0.016
active: pictilisib 0.318 | duvelisib 0.322

POLA1 (UniProt P09884)
UniProt P09884, sequence (P09884 whole entry, looked up): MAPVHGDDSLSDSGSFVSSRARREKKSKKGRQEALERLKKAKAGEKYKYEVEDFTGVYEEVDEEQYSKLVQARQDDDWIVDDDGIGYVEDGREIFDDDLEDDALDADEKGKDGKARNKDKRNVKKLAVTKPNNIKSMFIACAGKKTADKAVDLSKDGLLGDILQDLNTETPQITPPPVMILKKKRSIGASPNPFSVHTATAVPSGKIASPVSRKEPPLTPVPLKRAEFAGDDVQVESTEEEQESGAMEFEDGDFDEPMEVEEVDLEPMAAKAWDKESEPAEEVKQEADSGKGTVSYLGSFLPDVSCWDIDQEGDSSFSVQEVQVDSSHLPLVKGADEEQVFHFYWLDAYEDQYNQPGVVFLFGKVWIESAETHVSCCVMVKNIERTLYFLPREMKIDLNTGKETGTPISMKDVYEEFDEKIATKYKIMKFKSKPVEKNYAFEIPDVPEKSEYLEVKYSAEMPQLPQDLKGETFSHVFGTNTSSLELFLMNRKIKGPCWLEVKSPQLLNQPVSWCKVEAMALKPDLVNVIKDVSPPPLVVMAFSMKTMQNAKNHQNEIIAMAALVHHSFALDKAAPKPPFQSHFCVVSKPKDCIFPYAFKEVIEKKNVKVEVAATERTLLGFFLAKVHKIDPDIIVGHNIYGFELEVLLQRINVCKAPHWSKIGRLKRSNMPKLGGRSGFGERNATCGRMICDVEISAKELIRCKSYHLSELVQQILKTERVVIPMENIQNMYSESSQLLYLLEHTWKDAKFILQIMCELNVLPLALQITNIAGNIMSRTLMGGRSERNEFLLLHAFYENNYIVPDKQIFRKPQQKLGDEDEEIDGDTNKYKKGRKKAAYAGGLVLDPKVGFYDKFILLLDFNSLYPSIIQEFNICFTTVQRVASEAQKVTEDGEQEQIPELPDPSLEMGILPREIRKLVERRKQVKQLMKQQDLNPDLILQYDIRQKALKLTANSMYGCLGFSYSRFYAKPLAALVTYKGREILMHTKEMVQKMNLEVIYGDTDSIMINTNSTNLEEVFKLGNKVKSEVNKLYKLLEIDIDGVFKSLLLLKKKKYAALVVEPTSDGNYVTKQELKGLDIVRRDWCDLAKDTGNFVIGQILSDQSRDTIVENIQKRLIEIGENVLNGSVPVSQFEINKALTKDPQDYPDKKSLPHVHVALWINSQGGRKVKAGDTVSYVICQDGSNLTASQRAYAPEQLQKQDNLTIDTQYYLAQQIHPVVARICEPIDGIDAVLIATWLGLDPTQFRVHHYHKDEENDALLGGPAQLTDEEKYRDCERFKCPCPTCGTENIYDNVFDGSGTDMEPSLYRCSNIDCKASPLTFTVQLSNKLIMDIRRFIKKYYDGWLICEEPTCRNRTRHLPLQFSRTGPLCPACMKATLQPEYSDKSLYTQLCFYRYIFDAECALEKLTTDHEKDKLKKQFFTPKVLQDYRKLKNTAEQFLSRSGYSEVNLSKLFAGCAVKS
inactive: alvocidib -0.01 | Tubastatin A -0.031 | [1] 0.037 | defactinib 0.016 | [2] -0.004 | encorafenib 0.022 | [3] 0.061 | alisertib -0.013 | [4] 0.014 | gefitinib 0.008 | lapatinib -0.022 | pictilisib -0.044 | crizotinib -0.03 | [5] -0.011 | duvelisib 0.009 | gandotinib -0.016 | tozasertib 0.003 | doramapimod 0.01 | bafetinib -0.057 | [6] 0.004

PIK3C3 (UniProt Q8NEB9)
UniProt Q8NEB9, sequence (Q8NEB9 whole entry, looked up): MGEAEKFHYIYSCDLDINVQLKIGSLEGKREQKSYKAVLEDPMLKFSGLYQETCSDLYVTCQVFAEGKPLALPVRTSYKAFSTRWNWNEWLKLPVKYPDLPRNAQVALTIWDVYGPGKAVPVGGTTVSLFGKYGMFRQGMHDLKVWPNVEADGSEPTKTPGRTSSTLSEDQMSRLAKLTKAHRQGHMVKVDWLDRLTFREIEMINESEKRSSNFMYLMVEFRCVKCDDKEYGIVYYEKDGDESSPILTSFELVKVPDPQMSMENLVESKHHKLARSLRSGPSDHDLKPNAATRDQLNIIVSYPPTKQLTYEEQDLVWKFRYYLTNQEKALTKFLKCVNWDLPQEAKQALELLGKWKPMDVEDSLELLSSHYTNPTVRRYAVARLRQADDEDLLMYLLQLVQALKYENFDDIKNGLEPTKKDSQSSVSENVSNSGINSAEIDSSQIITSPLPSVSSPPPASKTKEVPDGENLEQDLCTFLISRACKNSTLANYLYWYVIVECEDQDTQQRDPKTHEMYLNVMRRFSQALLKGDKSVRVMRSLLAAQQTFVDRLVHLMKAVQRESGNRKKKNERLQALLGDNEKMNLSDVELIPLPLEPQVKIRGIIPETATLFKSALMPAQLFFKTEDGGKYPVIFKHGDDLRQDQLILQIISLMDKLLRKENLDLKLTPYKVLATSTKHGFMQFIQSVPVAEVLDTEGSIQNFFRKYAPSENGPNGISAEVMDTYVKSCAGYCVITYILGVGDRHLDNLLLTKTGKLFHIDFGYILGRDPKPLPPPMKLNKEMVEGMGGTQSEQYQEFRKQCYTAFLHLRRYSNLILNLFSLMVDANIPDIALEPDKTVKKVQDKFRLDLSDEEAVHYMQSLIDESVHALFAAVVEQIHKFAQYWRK
active: gandotinib 0.272
inactive: alvocidib -0.081 | Tubastatin A 0.02 | [1] -0.019 | defactinib -0.004 | [2] -0.046 | encorafenib -0.016 | [3] 0.015 | alisertib 0.012 | [4] 0.048 | gefitinib -0.037 | lapatinib -0.066 | pictilisib 0.041 | crizotinib -0.009 | [5] -0.137 | duvelisib 0.107 | tozasertib -0.042 | doramapimod -0.005 | bafetinib -0.013 | [6] 0.133
